# PubChem BioAssay
# Target: Neurogenic locus notch homolog protein 2 (Homo sapiens) (UniProt Q04721)
# Assay: small molecules binding Notch2 protein – biochemical, small-molecule microarray, 635 nm fluorescence, stem cell growth factors, primary screen (AID 1073)
# Conditions: higher = more signal
# Chain of Neurogenic locus notch homolog protein 2 (Homo sapiens) (Q04721 whole entry, looked up): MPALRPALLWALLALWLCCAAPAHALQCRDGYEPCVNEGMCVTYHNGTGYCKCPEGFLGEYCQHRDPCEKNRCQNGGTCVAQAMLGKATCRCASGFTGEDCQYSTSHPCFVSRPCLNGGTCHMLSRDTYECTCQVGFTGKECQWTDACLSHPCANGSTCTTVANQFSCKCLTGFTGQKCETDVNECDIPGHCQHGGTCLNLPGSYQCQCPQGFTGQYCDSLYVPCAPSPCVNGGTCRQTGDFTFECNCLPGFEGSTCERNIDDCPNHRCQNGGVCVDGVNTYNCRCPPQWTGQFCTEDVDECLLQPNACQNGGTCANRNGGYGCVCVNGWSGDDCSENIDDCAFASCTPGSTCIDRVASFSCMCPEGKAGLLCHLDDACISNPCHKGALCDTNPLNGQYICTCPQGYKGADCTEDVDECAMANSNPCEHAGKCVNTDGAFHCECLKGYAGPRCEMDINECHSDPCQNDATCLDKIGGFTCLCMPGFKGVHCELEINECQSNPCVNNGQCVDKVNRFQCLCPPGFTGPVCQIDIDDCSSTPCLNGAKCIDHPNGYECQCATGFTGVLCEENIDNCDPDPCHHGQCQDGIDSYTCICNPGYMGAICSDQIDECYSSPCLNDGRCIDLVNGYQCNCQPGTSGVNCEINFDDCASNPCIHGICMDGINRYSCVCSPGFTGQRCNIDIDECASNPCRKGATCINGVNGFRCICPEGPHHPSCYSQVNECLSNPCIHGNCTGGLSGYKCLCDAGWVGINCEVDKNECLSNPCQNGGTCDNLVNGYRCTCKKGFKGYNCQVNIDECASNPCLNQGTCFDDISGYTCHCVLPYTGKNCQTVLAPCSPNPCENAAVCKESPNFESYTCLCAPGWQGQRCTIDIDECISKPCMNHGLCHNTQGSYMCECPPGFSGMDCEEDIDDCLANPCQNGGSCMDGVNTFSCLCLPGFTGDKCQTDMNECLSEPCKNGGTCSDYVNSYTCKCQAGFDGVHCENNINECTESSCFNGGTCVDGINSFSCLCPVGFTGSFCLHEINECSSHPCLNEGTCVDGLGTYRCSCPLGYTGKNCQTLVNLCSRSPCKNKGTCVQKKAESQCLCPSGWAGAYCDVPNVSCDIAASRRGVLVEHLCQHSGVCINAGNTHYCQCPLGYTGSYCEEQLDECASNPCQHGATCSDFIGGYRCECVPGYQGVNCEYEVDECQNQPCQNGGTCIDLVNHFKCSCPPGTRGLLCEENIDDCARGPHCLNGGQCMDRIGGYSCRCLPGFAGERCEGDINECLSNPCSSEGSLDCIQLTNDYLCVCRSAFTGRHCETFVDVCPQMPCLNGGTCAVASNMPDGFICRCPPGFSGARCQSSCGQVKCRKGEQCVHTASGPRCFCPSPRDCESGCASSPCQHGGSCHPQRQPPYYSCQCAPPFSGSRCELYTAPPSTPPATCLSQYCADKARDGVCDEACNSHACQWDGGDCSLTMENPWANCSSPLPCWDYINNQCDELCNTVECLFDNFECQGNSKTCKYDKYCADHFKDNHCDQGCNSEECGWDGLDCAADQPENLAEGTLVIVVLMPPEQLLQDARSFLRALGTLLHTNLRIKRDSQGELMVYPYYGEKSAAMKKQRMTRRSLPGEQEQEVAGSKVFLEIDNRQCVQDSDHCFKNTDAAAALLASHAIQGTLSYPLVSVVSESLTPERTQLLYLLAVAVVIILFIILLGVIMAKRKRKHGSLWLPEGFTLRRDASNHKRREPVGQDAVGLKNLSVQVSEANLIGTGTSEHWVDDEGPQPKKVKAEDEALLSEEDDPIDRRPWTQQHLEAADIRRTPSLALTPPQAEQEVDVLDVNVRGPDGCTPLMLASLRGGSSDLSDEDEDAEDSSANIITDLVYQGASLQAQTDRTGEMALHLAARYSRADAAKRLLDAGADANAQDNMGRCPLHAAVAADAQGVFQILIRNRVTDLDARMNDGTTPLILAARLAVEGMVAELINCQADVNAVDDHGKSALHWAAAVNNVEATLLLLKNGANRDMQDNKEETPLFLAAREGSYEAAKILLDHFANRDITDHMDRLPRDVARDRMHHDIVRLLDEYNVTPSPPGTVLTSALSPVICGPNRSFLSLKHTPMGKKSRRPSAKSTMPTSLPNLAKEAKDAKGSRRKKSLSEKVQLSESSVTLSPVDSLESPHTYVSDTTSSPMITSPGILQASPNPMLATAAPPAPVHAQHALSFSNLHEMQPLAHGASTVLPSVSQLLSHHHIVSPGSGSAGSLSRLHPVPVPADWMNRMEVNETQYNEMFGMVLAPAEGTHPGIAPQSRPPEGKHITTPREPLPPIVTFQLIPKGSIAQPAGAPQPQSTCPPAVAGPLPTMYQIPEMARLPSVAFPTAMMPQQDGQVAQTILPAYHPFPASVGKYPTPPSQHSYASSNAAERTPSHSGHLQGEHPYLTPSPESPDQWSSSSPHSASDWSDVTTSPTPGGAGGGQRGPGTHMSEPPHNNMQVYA
row,SMILES,composite z-score
1,C=CCNC(=O)[C@H]1[C@@H]2C(=O)O[C@@H](c3ccccc3)[C@@H](c3ccccc3)N2[C@@H](c2ccc(OCCO)cc2)[C@]12C(=O)N(C(=O)OCCOC)c1ccc(C#CCC(C(=O)OC)C(=O)OC)cc12,0.881
2,C=CCOC(=O)[C@H]1[C@@H]2C(=O)O[C@@H](c3ccccc3)[C@@H](c3ccccc3)N2[C@@H](c2ccc(OCCOC(=O)[C@@H]3C[C@@H]4C(=O)N[C@@H](Cc5ccccc5)C(=O)N4[C@@H]3c3ccc(O)cc3)cc2)[C@]12C(=O)Nc1ccc(I)cc12,0.437
3,CCN1C(=O)C2CC(=O)C3C(CN(S(=O)(=O)c4ccc(C)cc4)C3c3ccc(C)cc3)C2C1=O (stereo not drawn),0.308
4,C=C(C)C1CN([C@H](CO)c2ccccc2)C(=O)/C1=C\c1ccccc1 (stereo partly drawn),-0.0443
5,C=C(COC)C(=O)CC[C@H](OC(C)=O)c1ccc(CO)o1,-0.0537
6,COC(=O)C(CC#Cc1ccc2c(c1)[C@]1(C(=O)N2)[C@H](C(=O)NC[C@H](O)c2ccccc2)[C@H]2C(=O)O[C@H](c3ccccc3)[C@H](c3ccccc3)N2[C@@H]1c1ccc(O)cc1)C(=O)OC,0.259
7,C=C[C@H](OC)[C@@H](O)c1ccc(OC)c(O)c1,-1.34
8,CC[C@@H](O[Si](C#C[Si](C(C)C)(C(C)C)C(C)C)(C(C)C)C(C)C)c1cn(Cc2cccc(Cl)c2)nn1,0.863
9,COC(=O)C1=CC(c2ccc(CO)cc2)=CC(C2CC2)N(Cc2cc3c(cc2Br)OCO3)C=C1C(=O)OC (stereo not drawn),1.66
10,O=C(NCCN1CCOCC1)[C@@H]1c2ccccc2C(=O)N(CC23CC4CC(CC(C4)C2)C3)[C@H]1c1ccc(CO)cc1,1.64
11,COCCCNC(=O)[C@@]1(CCC(=O)OC(C)(C)C)N=C(c2ccc(OCCCO)cc2)O[C@H]1c1ccccc1,1.23
12,CN1C2C=C(c3ccc(CO)cc3)C(C3C(=O)N(C(N)=O)C(=O)C32)C1C1CC1 (stereo not drawn),-0.161
13,N#Cc1ccc(NN2C(C(O)c3ccc(B(O)O)cc3)C=CC3CN(c4ccccc4)C(=O)C32)cc1 (stereo not drawn),0.074

# Target: Pro-neuregulin-1, membrane-bound isoform (Homo sapiens) (UniProt Q02297)
# Sequence (Q02297 whole entry, looked up, canonical isoform): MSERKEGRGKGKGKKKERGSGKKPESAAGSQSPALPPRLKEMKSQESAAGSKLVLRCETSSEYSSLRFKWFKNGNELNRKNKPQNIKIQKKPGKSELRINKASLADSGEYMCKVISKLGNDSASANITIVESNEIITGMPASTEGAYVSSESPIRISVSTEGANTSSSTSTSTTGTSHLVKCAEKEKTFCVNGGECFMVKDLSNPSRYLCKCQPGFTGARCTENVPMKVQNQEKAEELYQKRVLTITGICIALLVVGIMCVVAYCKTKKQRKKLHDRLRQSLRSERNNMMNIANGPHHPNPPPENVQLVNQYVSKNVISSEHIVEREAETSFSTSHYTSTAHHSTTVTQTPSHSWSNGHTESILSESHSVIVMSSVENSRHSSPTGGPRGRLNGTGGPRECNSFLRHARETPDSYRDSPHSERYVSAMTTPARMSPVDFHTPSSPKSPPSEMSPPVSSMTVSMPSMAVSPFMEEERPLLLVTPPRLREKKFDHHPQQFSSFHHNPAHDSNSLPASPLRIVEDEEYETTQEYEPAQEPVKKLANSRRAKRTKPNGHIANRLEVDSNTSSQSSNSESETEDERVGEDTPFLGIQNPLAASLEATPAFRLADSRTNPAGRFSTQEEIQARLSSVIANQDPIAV
# Assay: small molecules binding neuregulin-1 protein – biochemical, small-molecule microarray, fluorescence 635/667, psychiatric disease protein project, primary screen (AID 1075);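 note: score combines 667 nm spot fluorescence with signal to noise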
# Conditions: NRG1 binding, 635 nm fluorescence, higher = more signal
row,SMILES,composite z-score
1,O=C(O)C1=CC[C@H]2C(=O)N(c3ccccc3)C(=O)[C@@H]12,0.42
2,C=CC[C@H](OC(=O)Nc1ccc(SC)cc1)c1ccc(O)c(F)c1,0.659
3,COC(=O)C1(CC(C)C)C=C2C(=C(C)C(=O)C2C)CN1 (stereo not drawn),-0.304
4,[N-]=[N+]=NCc1ccccc1C[C@]1(C(=O)N2CCCCC2)COC(c2ccc(OCCCO)cc2)=N1,1.13
5,C=C[C@H](C)[C@@H](OC(=O)Nc1ccc(SC)cc1)c1ccc(OCCO)cc1,0.99
6,COC(=O)Cn1c(C(=O)N(C)C)cc2c1C[C@H]1CN(C(=O)c3ccccc3)[C@@](Cc3ccccc3)(C(=O)OC)[C@@H]21,1.5
7,O=C1c2ccccc2[C@](Cc2ccccc2I)(C(=O)NCCN2CCOCC2)[C@H](c2ccc(CO)cc2)N1Cc1ccccc1C(F)(F)F,1.2
8,Cc1ccc(S[C@]2(C(=O)NCCN3CCOCC3)CC(=O)N(C(C)C)[C@@H]2c2ccc(CO)cc2I)cc1,1.69
9,C=C(CCCC)C(=O)CC[C@H](OC(=O)c1ccccc1-c1ccccc1C(=O)O)c1cccc(OCCO)c1,1.29
10,[N-]=[N+]=Nc1ccccc1C[C@@]1(C(=O)NCc2ccccc2)N=C(c2ccc(OCCCO)cc2)O[C@@H]1c1ccccc1,0.794
11,C=CCNC(=O)[C@@H]1[C@H]2C(=O)O[C@H](c3ccccc3)[C@H](c3ccccc3)N2[C@H](c2ccc(OCCO)cc2)[C@@]12C(=O)Nc1ccc(C#CC3=CCCCC3)cc12,1.28
12,CC(C)C[C@@H]1NC(=O)[C@H]2C[C@@H](C(=O)O)[C@@H](c3cccc(OCCO)c3)N2C1=O,1.61
13,CC(C)c1ccc(NN2C(C(O)C(C)c3ccccc3)C=CC3C(=O)N(c4ccccc4)C(=O)C32)cc1 (stereo not drawn),2.09
14,Cc1ccc(S(=O)(=O)N2[C@@H](c3ccccc3)C(C(=O)O)=C[C@H]2C(C)(C)C)cc1,1.37
15,CCOC(=O)C1=CC[C@@H](c2ccccc2)N(S(=O)(=O)c2ccc(C)cc2)[C@@H]1C#N,1.11
16,COCCOC(=O)N1C(=O)[C@@]2(c3cc(C#CCC(C(=O)OC)C(=O)OC)ccc31)[C@H](C(=O)N1CCc3cc(OC)c(OC)cc3C1)[C@H]1C(=O)O[C@H](c3ccccc3)[C@H](c3ccccc3)N1[C@@H]2c1ccccc1OCCO,0.875
17,CN(C)CCCC[C@@H]1NC(=O)[C@H]2C[C@@H](C(=O)NCCCCCCNC(=O)CS)[C@@H](c3cccc(OCCO)c3)N2C1=O,0.891
18,COc1cc2c(cc1O)C(C)N(Cc1sc3ccccc3c1Cl)CC2 (stereo not drawn),0.717

row,SMILES,composite z-score
1,COCCOC(=O)N1C(=O)[C@@]2(c3cc(C#CCC(C(=O)OC)C(=O)OC)ccc31)[C@H](c1ccc(O)cc1)N1[C@H](c3ccccc3)[C@H](c3ccccc3)OC(=O)[C@H]1[C@@H]2C(=O)N1CCc2cc(OC)c(OC)cc2C1,1.04
2,CCOC(=O)C1=CCC(c2ccncc2)N(S(=O)(=O)c2ccc(C)cc2)C1 (stereo not drawn),2.03
3,COC(=O)[C@@]1(Cc2ccc(F)cc2)[C@H]2c3cc(C(=O)N4CCCC4)n(Cc4ccc(C(F)(F)F)nc4)c3C[C@H]2CN1C(=O)c1ccccc1,2.1
4,CC(C)(C)OC(=O)CC[C@@]1(C(N)=O)N=C(c2ccc(OCCCO)cc2)O[C@@H]1c1ccccc1CN=[N+]=[N-],1.28
5,C=CCNC(=O)[C@H]1[C@@H]2C(=O)O[C@@H](c3ccccc3)[C@@H](c3ccccc3)N2[C@@H](c2ccc(OCCO)cc2)[C@]12C(=O)N(C(=O)OCCOC)c1ccc(C#CCC(C(=O)OC)C(=O)OC)cc12,1.63
6,C=CCOC(=O)[C@H]1[C@@H]2C(=O)O[C@@H](c3ccccc3)[C@@H](c3ccccc3)N2[C@@H](c2ccc(OCCOC(=O)[C@@H]3C[C@@H]4C(=O)N[C@@H](Cc5ccccc5)C(=O)N4[C@@H]3c3ccc(O)cc3)cc2)[C@]12C(=O)Nc1ccc(I)cc12,0.422
7,CCN1C(=O)C2CC(=O)C3C(CN(S(=O)(=O)c4ccc(C)cc4)C3c3ccc(C)cc3)C2C1=O (stereo not drawn),1.61
8,C=C(C)C1CN([C@H](CO)c2ccccc2)C(=O)/C1=C\c1ccccc1 (stereo partly drawn),0.049
9,C=C(COC)C(=O)CC[C@H](OC(C)=O)c1ccc(CO)o1,0.0866
10,COC(=O)C(CC#Cc1ccc2c(c1)[C@]1(C(=O)N2)[C@H](C(=O)NC[C@H](O)c2ccccc2)[C@H]2C(=O)O[C@H](c3ccccc3)[C@H](c3ccccc3)N2[C@@H]1c1ccc(O)cc1)C(=O)OC,0.529
11,C=C[C@H](OC)[C@@H](O)c1ccc(OC)c(O)c1,-0.967
12,CC[C@@H](O[Si](C#C[Si](C(C)C)(C(C)C)C(C)C)(C(C)C)C(C)C)c1cn(Cc2cccc(Cl)c2)nn1,-0.019
13,COC(=O)C1=CC(c2ccc(CO)cc2)=CC(C2CC2)N(Cc2cc3c(cc2Br)OCO3)C=C1C(=O)OC (stereo not drawn),1.97
14,O=C(NCCN1CCOCC1)[C@@H]1c2ccccc2C(=O)N(CC23CC4CC(CC(C4)C2)C3)[C@H]1c1ccc(CO)cc1,1.78
15,COCCCNC(=O)[C@@]1(CCC(=O)OC(C)(C)C)N=C(c2ccc(OCCCO)cc2)O[C@H]1c1ccccc1,1.64
16,CN1C2C=C(c3ccc(CO)cc3)C(C3C(=O)N(C(N)=O)C(=O)C32)C1C1CC1 (stereo not drawn),0.0413
17,N#Cc1ccc(NN2C(C(O)c3ccc(B(O)O)cc3)C=CC3CN(c4ccccc4)C(=O)C32)cc1 (stereo not drawn),0.501
